Bioassay records deposited in PubChem by Broad Institute.
Compounds with a hit are over-represented: about 6.7% of the library has one in this group of screens.
C diff HTS: C. difficile growth inhibition; Clostridium difficile clinical isolate growth, OD600, 24 h; stronger effect = lower value; growth activity, negative = inhibition, % at 16 µg/mL (by protocol); 86,000 compounds, 0.25% hits; AID 1259249;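 active = mean growth activity at or below -80% and every replicate also at or below -80%; inconclusive = mean at or below -80% but some replicate above -80%; inactive = mean growth activity above -80%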;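 note: 0% = DMSO wells and -100% = levofloxacin 16 µg/mL wells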
Pf Dd2 growth: blocks growth of Plasmodium falciparum Dd2 parasites; activity change, % at 10 µM; 94,000 compounds, 2.3% hits; P. falciparum Dd2 growth, SYBR Green, 72 h; stronger effect = lower value; AID 1159554; in the data active = activity change below about -80%; inconclusive = no clear call, values can overlap the other calls
T cruzi growth: T. cruzi proliferation inhibition | T. cruzi beta-gal in NIH3T3, GalScreen luminescence, 90 h | inhibition, % at 8.34 µM | 77,000 compounds, 5.9% hits | AID 624255;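 active = mean inhibition above about 93%, with at least 55% of replicates each passing it, limit read from the data, passing the limit was not always enough; inconclusive = only one of those two conditions holds; inactive = neither condition holds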
Starred values were filed as active, the others as inactive; ? = inconclusive; · = not tested or not shown; ! = repeats disagree.

SMILES	C diff HTS	Pf Dd2 growth	T cruzi growth
O=C(Nc1ccc2c(c1)[C@H]1C[C@@H](CC(=O)N3CCCCC3)O[C@@H](CO)[C@H]1O2)c1cccnc1	-2	10	12
OC[C@@H]1[C@@H](c2ccccc2)C2(CN(Cc3ccccc3F)C2)N1Cc1ccccc1F	39	-88*	·
C[C@@H]1CN([C@H](C)CO)C(=O)c2cc(-c3cccnc3)cnc2O[C@@H]1CN(C)C(=O)c1cccc(F)c1	4	26	5
COc1ccc(CN(C)C[C@@H]2OCCCC[C@H](C)Oc3ccc(NC(=O)Nc4cccc5ccccc45)cc3C(=O)N([C@H](C)CO)C[C@H]2C)cc1	-94*	-90*	106
O=C(c1cccc(F)c1)N1CC[C@H]2[C@H](CO)Nc3ccc(-c4ccccc4F)cc3[C@H]21	12	38	64
COc1cccc(-c2ccc3c(c2)O[C@H](CN(C)C(=O)C2CC2)[C@@H](C)CN([C@@H](C)CO)S3(=O)=O)c1	·	-33	81
CNC[C@H]1Oc2cc(C#Cc3ccccc3)ccc2S(=O)(=O)N([C@H](C)CO)C[C@@H]1C	26	-54	·
O=C(N[C@H]1CC[C@H](CCn2cc(C3(O)CCCC3)nn2)O[C@@H]1CO)C1CCCCC1	-1	13	-52
COc1ccc(-c2ccc(C3[C@@H]4CN(S(=O)(=O)c5cccc(C)c5)C[C@H]3N4)cc2)cc1 (stereo partly specified)	-4	-86*!	·
N#Cc1ccc(-c2ccc3c(c2)[C@@H]2[C@@H](CCN2S(=O)(=O)c2ccccc2F)[C@@H](CO)N3)cc1	-2	12	32
COc1ccc(NC(=O)N(C)C[C@@H]2OCCCC[C@H](C)Oc3ccc(NC(=O)Nc4ccc5c(c4)OCO5)cc3C(=O)N([C@@H](C)CO)C[C@@H]2C)cc1	5	-16	44
Cc1ccccc1-c1ccc([C@H]2[C@H]3CN(C(=O)CN4CCOCC4)CCCCN3[C@H]2CO)cc1	-4	23	-1
COc1ccc2c3c([nH]c2c1)[C@H](CO)N(Cc1ccccc1)CC31CN(CC2CC2)C1	4	-69	·
CN(C)CC(=O)N1C[C@@H]2N[C@H](C1)C2c1ccc(/C=C/c2ccccc2)cc1 (stereo partly specified)	9	-91*!	·
CNC[C@@H]1Oc2c(NS(=O)(=O)c3ccc(OC)cc3)cccc2C(=O)N([C@H](C)CO)C[C@H]1C	1	11	-5
COc1ccccc1NC(=O)N1CCCCN2[C@@H](CO)[C@@H](c3ccc(-c4cccc(C)c4)cc3)[C@@H]2C1	-80*	-83*	69
C[C@@H]1CCCCO[C@@H](CN(C)Cc2ccc(C(=O)O)cc2)[C@H](C)CN([C@@H](C)CO)C(=O)c2cc(NC(=O)CCCN(C)C)ccc2O1	-3	44	5
COc1cc(CN2C[C@@H]3N[C@H](C2)C3c2ccc(-c3ccncc3)cc2)cc(OC)c1 (stereo partly specified)	5	-81*	·
CC(C)CC#Cc1cnc2c(c1)C(=O)N([C@H](C)CO)C[C@H](C)[C@H](CN(C)S(=O)(=O)c1cccs1)O2	1	-36	41
COc1ccc2c3c(n(C)c2c1)[C@H](CO)N(C(=O)C1CCC1)CC31CCN(C(=O)CN(C)C)CC1	1	-82*	·
O=C(c1ccc(F)cc1)N1CC(=O)N2[C@H](CO)[C@@H](c3ccc(/C=C/c4ccccc4)cc3)[C@H]2C1	-5	2	·
CN1C(=O)c2cc(NC(=O)C3CCCC3)ccc2OC[C@@H]2O[C@@H](CC(=O)NCc3ccccc3F)CC[C@@H]21	0	-19	·
CCCC#Cc1cnc2c(c1)C(=O)N([C@H](C)CO)C[C@@H](C)[C@@H](CN(C)C(=O)Nc1c(C)noc1C)O2	7	-8	-39
C[C@@H]1CCCCO[C@@H](CN(C)S(=O)(=O)c2cccs2)[C@H](C)CN([C@H](C)CO)C(=O)c2cc(NC(=O)CCC(F)(F)F)ccc2O1	-4	-57	34
COc1ccc(S(=O)(=O)Nc2ccc3c(c2)CC(=O)N([C@H](C)CO)C[C@H](C)[C@@H](CN(C)Cc2ccc(C(=O)Nc4ccccc4N)cc2)O3)cc1	-5	-85*	49
SMILES	C diff HTS	Pf Dd2 growth	T cruzi growth
Cc1ccc(S(=O)(=O)N(C)C[C@H]2Oc3cc(C#Cc4ccncc4)ccc3S(=O)(=O)N([C@@H](C)CO)C[C@@H]2C)cc1	0	-86*	67
COc1ccc2c3c(n(C)c2c1)[C@@H](CO)N(C(=O)C1CCC1)CC31CN(C)C1	-6	5	·
CC(=O)N(C)C[C@@H]1Oc2cc(C#CC3CCCCC3)ccc2S(=O)(=O)N([C@@H](C)CO)C[C@H]1C	-21	-52	84
N#C[C@@H]1[C@H](c2ccccc2)[C@@H](CO)N1C(=O)C1CCCC1	-11	17	33
C[C@H]1CN([C@@H](C)CO)C(=O)c2cc(NC(=O)c3ccncc3)ccc2O[C@@H]1CN(C)Cc1ccc(C(=O)Nc2ccccc2N)cc1	5	-86*	·
COc1ccc(S(=O)(=O)Nc2ccc3c(c2)C(=O)N([C@H](C)CO)C[C@@H](C)[C@@H](CN(C)S(=O)(=O)c2ccc(OC)cc2)OCCCC[C@H](C)O3)cc1	-2	-61	52
CCCN(C)C[C@H]1OCCCC[C@@H](C)Oc2ccc(NS(=O)(=O)c3cccs3)cc2C(=O)N([C@@H](C)CO)C[C@@H]1C	-2	-90*	93
Cc1ccc(S(=O)(=O)N(C)C[C@@H]2OCCCC[C@H](C)Oc3ccc(NC(=O)Nc4cccc5ccccc45)cc3C(=O)N([C@H](C)CO)C[C@H]2C)cc1	-1	-82*	·
CCC(=O)N1CCC2(CC1)CN(S(C)(=O)=O)[C@H](CO)c1c2c2ccc(OC)cc2n1C	-2	26	·
C[C@@H]1CCCCO[C@H](CN(C)C(=O)C2CCCCC2)[C@@H](C)CN([C@@H](C)CO)C(=O)c2cc(N(C)C)ccc2O1	-1	-68	36
Cc1cccc(-c2ccc(C3[C@@H]4CN(Cc5ccccc5F)C[C@H]3N4)cc2)c1 (stereo partly specified)	-98*	7	·
CC(C)C#Cc1ccc2c(c1)O[C@@H](CN(C)C(=O)C1CCCCC1)[C@H](C)CN([C@@H](C)CO)S2(=O)=O	12	-82*	52
O=C(C1CCCC1)N1CC(=O)N2[C@H](CO)[C@@H](c3ccc(C#CCc4ccccc4)cc3)[C@@H]2C1	-14	?	·
N#Cc1ccc(-c2ccc3c(c2)[C@@H]2[C@@H](CCN2C(=O)C2CCC2)[C@@H](CO)N3)cc1	-10	-84*	·
C[C@@H]1CCCCO[C@H](CN(C)C)[C@H](C)CN([C@@H](C)CO)C(=O)c2cc(NC(=O)CCC(F)(F)F)ccc2O1	0	14	27
COc1ccc(S(=O)(=O)N(C)C[C@@H]2OCc3ccccc3-c3c(n(C)c4ccccc34)C(=O)N([C@H](C)CO)C[C@@H]2C)cc1	·	-83*	72
C[C@H]1CN([C@@H](C)CO)C(=O)c2cccc(NC(=O)Nc3ccc(C(F)(F)F)cc3)c2O[C@@H]1CN(C)S(=O)(=O)c1cccs1	-5	-8	85
COc1cccc(CN2[C@@H](CO)[C@@H](c3ccccc3)C23CN(C(=O)C2CC2)C3)c1	-1	-3	·
